Screening results as filed in PubChem BioAssay.
Rows were chosen to be rich in hits. Some 1.8% of all compounds tested hit in one or more screens of this group.
HTT cytoprotect – Huntington cell model cytoprotection by ATP luminescence; PC12 HTT-Q103 induced, cytoprotection, ATP luminescence, 40 h; Potency, µM (highest dose often 56.4 µM), usual class: activators; 0.14% of 230,000 active; AID 1471; note: nearly all actives have a fitted effect of over 45% in size
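PC12 cells with ecdysone-inducible HTT exon 1 Q103-GFP, induced with 100 nM tebufenozide and co-treated with library compounds in a dose series (1536-well, 1500 cells/well). Cytoprotection read as ATP content by ATPlite luminescence.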
L3MBTL1 inh – inhibitors of human L3MBTL1; AID 485360; AlphaScreen L3MBTL1–H3K9me1 peptide binding; Potency, µM (doses to about 57.1 µM), most hits filed as inhibitors; 0.66% of 230,000 active; Q9Y468; note: nearly all actives have a fitted effect of over 60% in size
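First, the protein-peptide complex forms for 30 min at room temperature (L3MBTL1 50 nM, biotinylated H3K9me1 peptide 75 nM). Next, compounds are pin-transferred and incubated 30 min. Finally, AlphaScreen beads are added and read after 30 min.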
JMJD2E inh – inhibitors of human JMJD2E histone demethylase; 1.6% of 230,000 active; Potency, µM (doses to about 57.1 µM), usual class: inhibitors; B2RXH2; JMJD2E catalytic domain, FDH-coupled NADH fluorescence (FDH is formaldehyde dehydrogenase); AID 2147; active = well fitted inhibition curve with a large enough effect, not every such curve was filed as active; inconclusive = small, poorly fitted or top-dose-only effect, or another doubt; inactive = no such curve, though single readings can be large or run the other way; note: nearly all actives have a fitted effect of over 50% in size
Target sequence (B2RXH2 1-337 limits assumed): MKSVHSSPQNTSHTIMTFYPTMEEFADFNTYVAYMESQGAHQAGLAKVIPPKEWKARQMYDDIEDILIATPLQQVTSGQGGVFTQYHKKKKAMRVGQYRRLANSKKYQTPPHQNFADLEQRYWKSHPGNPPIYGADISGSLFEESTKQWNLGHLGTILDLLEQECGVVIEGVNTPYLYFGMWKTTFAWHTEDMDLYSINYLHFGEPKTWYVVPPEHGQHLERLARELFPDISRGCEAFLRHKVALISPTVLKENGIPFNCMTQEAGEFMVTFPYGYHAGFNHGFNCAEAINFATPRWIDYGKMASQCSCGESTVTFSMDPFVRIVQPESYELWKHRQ
HttQ103 aggreg – reduces HttQ103-GFP aggregates in PC12 cells; PC12 HttQ103-GFP aggregates, Acumen cytometry, 40 h; 1.1% of 220,000 active; AID 1688; Potency, µM (top dose mostly 46.1 µM), hits mostly inhibitors; note: nearly all actives have a fitted effect of over 60% in size
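Multiplexed with ATP-based cell death, this channel scores GFP aggregates in PC12 cells expressing inducible HTTex1-Q103-GFP. Induction used 100 nM tebufenozide; compounds were tested in concentration series.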
Numbers stand for hits; n = inactive; u = inconclusive; x = no result shown; ! = not active in a repeat; [ ] = dose if it differs, or a comment. Unless noted, calls come from the whole dose curve; as a rule, active = well fitted curve in the direction sought with a large enough effect; inconclusive = small, poorly fitted or top-dose-only effect, or another doubt; inactive = no such curve, though single readings can be large; an effect the other way counts as inactive or inconclusive.

SMILES	HTT cytoprotect	L3MBTL1 inh	JMJD2E inh	HttQ103 aggreg
Cc1cc(/C=C2/SC(=S)N(c3ccc([N+](=O)[O-])cc3)C2=O)c(C)n1-c1cccnc1	x	n	n	4µM
COc1cccc([C@@H]2Oc3ccc(Br)cc3C[C@H]2OC(=O)Nc2ccc(C)c(Br)c2)c1	n	x	n	x
Cc1nc2c(=O)n(C)c(=O)n(C)c2nc1Cl	n[10 µM]	n	u	10µM
O=C(CSc1nc2ccccc2c(=O)[nH]1)c1ccc(O)cc1O	x	n	u	n
Cc1cccc(N=c2oc3cc(O)ccc3cc2C(N)=O)c1	n	n	u	8.9µM
COc1ccc(CCn2c(C)cc(C(=O)CSc3nc(N)cc(=O)[nH]3)c2C)cc1	n	n	n	7.1µM
CN(Cc1ccco1)Cc1ccc(O)c2ncccc12	x	11µM!	x	x
COc1ccc(C2=CC3=C(Br)C(=O)C(C)(OC(=O)CCc4ccccc4)C(=O)C3=CO2)cc1 (stereo not drawn)	n	x	n	x
Fc1ccc(NCc2nnc(SCc3nnc(-c4ccccc4)o3)n2Cc2ccccc2)cc1	n[10 µM]	n	n	13µM
CCC(=O)[C@]12O[C@@]3(C4C(=O)OCCC41)N(CC)C(C)=C(C(=O)OC)C(c1ccccc1)N3C2=O (stereo partly drawn)	n[10 µM]	x	x	x
COc1ccc(C(=O)NCc2c(C)oc(C)c2C(=O)O)cc1	x	n	x	x
Cc1ccccc1OCCSc1nc(N(C)C)nc(N(C)C)n1	x	n	n	n
Cc1ccc(-c2ccc(/C=C3\SC(N4CCOCC4)=NC3=O)o2)cc1	2.8µM	x	n	n
O=C1c2ccccc2C(=O)C12OC2c1ccc(Cl)cc1Cl (stereo not drawn)	n[10 µM]	n	n	25µM
Cc1cc(C)c2sc(NNC(=O)c3ccc(S(=O)(=O)N4CCc5ccccc5C4)cc3)nc2c1	x	u	13µM	n
CS(=O)(=O)Nc1cccc(-c2nccc(Nc3ccc(F)cc3)n2)c1	n	x	x	x
O=C(N/N=C\c1cn(-c2ccccc2)nc1-c1ccccc1)c1ccc(Br)o1	n	n	n	25µM
COc1ccc(N2C=C3C(=O)C(C)(OC(=O)CCc4ccccc4)C(=O)C=C3C=C2c2ccc(C#N)cc2)cc1 (stereo not drawn)	n[10 µM]	x	20µM!	n[9.22 µM]
COCc1cc(C)nc(SCC(=O)Oc2ccccc2)c1C#N	n	n	u	n
COc1ccccc1NC(=O)N1CCN(CCc2ccccc2)CC1	n[10 µM]	x	n	n[9.22 µM]
CO/N=C(\C(=O)N[C@@H]1C(=O)N2C(C(=O)O)=C(CSc3nc(=O)c(O)nn3C)CS[C@@H]12)c1csc(N)n1	n[1.9 µM]	x	x	x
Cc1ccc2c(c1)NC(=O)CC(c1ccccc1)=N2	n[1.9 µM]	n	n	n
CC1CCN(CC(=O)NCc2ccccc2)CC1	n[0.074 µM]	n	n	2.51µM
COc1ccc(N2CCN(C(=O)CSc3nnc4n3C(C)(C)Cc3ccccc3-4)CC2)cc1	n[1.9 µM]	n	n	u
Brc1cc(Br)c2nc(-c3cccs3)ccc2c1	n	x	u	n
SMILES	HTT cytoprotect	L3MBTL1 inh	JMJD2E inh	HttQ103 aggreg
O=C(O)c1cccnc1Br	n	x	n	n
Cn1c(Sc2ccc(Cl)cc2)c(C=O)c2ccccc21	n[10 µM]	n	n	7.9µM
CC(C)COCc1ccc(O)c2ncccc12	n	20µM	20µM	10µM
O=C1c2c(O)ccc(O)c2C(=O)c2c(NCCNCCO)ccc(NCCNCCO)c21	n	8.9µM	22µM!	10µM
NC([N-]/N=C/c1ccccn1)=[S]=[Fe].O=S(=O)(O)O	n[10 µM]	x	x	x
COc1ccc(CNc2nc(-c3ccc4c(c3)OCO4)nc3ccccc23)c(OC)c1	n	x	x	x
CCCOCc1ccc(O)c2ncccc12	n[10 µM]	28µM	14µM	n[9.22 µM]
O=C(/C=C/c1ccc2c(c1)OCO2)c1ccc[nH]1	x	n	n	n
COCCN1C(=O)C(CC(=O)Nc2ccccc2)SC1=Nc1ccc(OC)cc1 (stereo not drawn)	n	x	n	n
COc1cccc(N2CCN(c3ncnc4c3[nH]c3ccc(F)cc34)CC2C)c1 (stereo not drawn)	n	n	u	6.3µM
O=C(c1cc(COc2c(F)cccc2F)on1)N1CCC(c2ccccc2F)C1 (stereo not drawn)	n[10 µM]	n	n	n[9.22 µM]
O=C1ON=C(c2ccccc2)/C1=C/c1ccccc1	x	n	x	x
Nc1nc2ccccc2nc1N	n[10 µM]	n	3.2µM	n
C[C@]12CCC(=O)C=C1CC[C@@H]1[C@H]2[C@@H](O)C[C@@]2(C)[C@H]1CC[C@]2(O)C(=O)CO	n	x	x	n
CCN(CC)S(=O)(=O)c1cccc(-c2n[nH]c(=S)n2/N=C/c2ccc(OC(F)F)cc2)c1	n[1.9 µM]	n	n	22µM
CCCCCCCc1cc2ccccc2c(=O)o1	n	x	n	x
COc1ccc2c(c1)O[C@H](c1ccc3c(c1)OCO3)[C@@H](OC(=O)NCCOc1ccccc1)C2=O	n	x	n	x
CC1(C)Cc2ccccc2C(/C(=N\Nc2cccc(Cl)c2)C(N)=O)=N1	n[10 µM]	u	n	u
CC1(OC(=O)CCc2ccccc2)C(=O)C=C2C=C(c3ccc(C#N)cc3)N(CCc3c[nH]c4ccccc34)C=C2C1=O (stereo not drawn)	n[10 µM]	x	15.8µM!	n[9.22 µM]
O=C(CSc1nc2ccc(Cl)cc2[nH]1)NCc1ccco1	n[10 µM]	n	n	n[9.22 µM]
Cc1ccccc1S(=O)(=O)Cc1ccc(C(=O)N2CCN(c3cccc(C)c3C)CC2)o1	n[10 µM]	n	n	13µM
Cc1c(C2=CCN(S(=O)(=O)c3ccc(Br)cc3)CC2)c2ccccc2n1C	n[10 µM]	n	16µM	n
CO/N=C1/c2cc(OC)ccc2O[C@@H](c2cccc(OC)c2)[C@H]1O	n[10 µM]	x	x	x
C=C1CCC2C(C)(CO)C(O)CCC2(C)C1C/C=C1\C(=O)OCC1O (stereo not drawn)	n[1.9 µM]	x	n	x
Cc1ccc(-c2c3c([nH]c(=S)c2C#N)CCCC3)o1	n	u	28µM	n
SMILES	HTT cytoprotect	L3MBTL1 inh	JMJD2E inh	HttQ103 aggreg
CC1CCC2=C1C[C@H](C(C)(C)O)CC[C@@H]2C (stereo partly drawn)	u	x	n	x
Cn1c(-n2cccc2)c(-c2c(-c3ccccc3)[nH]c3c2c(=O)[nH]c(=O)n3C)c(=O)[nH]c1=O	x	14.1µM	x	x
O=[N+]([O-])c1ccc(N/N=C/c2sc(N3CCOCC3)nc2-c2ccccc2)c(S(=O)(=O)Nc2ccccc2Cl)c1	n	n	n	u
COc1ccccc1C[C@@H](Cc1nc2ccccc2[nH]1)c1nc2ccccc2[nH]1	n	x	x	x
CC(=O)COC(=O)C1CCN(S(=O)(=O)c2cc([N+](=O)[O-])ccc2Cl)CC1	n[10 µM]	28µM	n	n[9.22 µM]
CC1=C(c2ccccc2)[N+](=O)C2(CCCC2)N1[O-]	n	n	n	n
Nc1c2ccccc2nc2ccccc12	n[10 µM]	n	u	u
C=C(CC[C@@H](C)[C@H]1CCC2[C@]1(C)CC[C@]13C[C@@]14CCC(OC(=O)/C=C/c1ccc(O)c(OC)c1)C(C)(C)[C@@H]4CC[C@@]23C)C(C)C (stereo partly drawn)	n	x	x	n
Cc1cc(/C=N/n2cnnc2)c(C)n1-c1ccc(Cl)cc1	n[0.074 µM]	n	u	n
Cc1c(-c2ccccc2)oc2cc(O)ccc2c1=O	n[1.9 µM]	x	n	x
COc1cc([N+](=O)[O-])cc(/C=N/NC(=O)c2ccc(C)nc2)c1O	n[10 µM]	u	14.1µM	u
COc1cc(-c2nc(S(=O)(=O)c3ccc(C)cc3)c(N(C)C)o2)cc(OC)c1OC	0.891µM	n	u	x
CC1=C(C(=O)O)N2C(=O)[C@@H](NC(=O)C(N)C3=CCC=CC3)[C@H]2SC1 (stereo partly drawn)	x	x	22µM	x
CCCCC/C=C\C/C=C\C/C=C\CCCCCCC(=O)NCCCC(=O)O	n	x	u	x
